TbPYK inhibitor – qHTS of Trypanosoma Brucei Inhibitors; pyruvate kinase (Trypanosoma brucei), Q57TT1; TbPYK enzyme, Kinase-Glo Plus ATP luminescence, 45 min; Potency, µM (doses to about 76.8 µM), for inactives: at the highest dose activity, negative = inhibition, hits mostly inhibitors; hit rate 0.12% among 410,000; note: % is set by controls: 0 for no effect and ±100 for the full control effect; nearly all actives have a fitted effect of over 50% in size
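TbPYK + substrate in 50 mM TEA pH 7.2, 100 mM KCl, 10 mM MgCl2, 0.05% BSA, 0.01% Tween-20; cpd pinned; ADP 130 uM final; 45 min RT; Kinase-Glo Plus 10 min; luminescence endpoint.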
Giardia FBPA inh – qHTS Assay for Inhibitors of Fructose-1,6-bisphosphate Aldolase from Giardia Lamblia; A8B2U2; purified Giardia FBPA; Potency, µM (series often up to 59.6 µM), for the others: at the top dose activity, negative = inhibition, usual class: inhibitors; hit rate 0.71% among 290,000; AID 2451, 2010; note: % is set by controls: 0 for no effect and ±100 for the full control effect; nearly all actives have a fitted effect of over 55% in size
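Giardia FBPA (40 nM reagent) was preincubated 10 min at RT with compound (up to 57.5 uM final), then substrate plus GAPDH/TPI/NAD/arsenate coupling system with diaphorase/resazurin was added; resorufin fluorescence (525/598 nm) was read after 20 min.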
LmPK inhibitor – qHTS Assay for Inhibitors of Leishmania Mexicana Pyruvate Kinase (LmPK); Q27686; purified LmPK, Kinase-Glo ATP luminescence, 1 h; Potency, µM (top dose mostly 57.5 µM), for the others: at the top dose activity change, negative = inhibition, most hits filed as inhibitors; hit rate 0.37% among 290,000; AID 1721, 2009; note: % is set by controls: 0 for no effect and ±100 for the full control effect
Target sequence (Q27686 whole entry, looked up): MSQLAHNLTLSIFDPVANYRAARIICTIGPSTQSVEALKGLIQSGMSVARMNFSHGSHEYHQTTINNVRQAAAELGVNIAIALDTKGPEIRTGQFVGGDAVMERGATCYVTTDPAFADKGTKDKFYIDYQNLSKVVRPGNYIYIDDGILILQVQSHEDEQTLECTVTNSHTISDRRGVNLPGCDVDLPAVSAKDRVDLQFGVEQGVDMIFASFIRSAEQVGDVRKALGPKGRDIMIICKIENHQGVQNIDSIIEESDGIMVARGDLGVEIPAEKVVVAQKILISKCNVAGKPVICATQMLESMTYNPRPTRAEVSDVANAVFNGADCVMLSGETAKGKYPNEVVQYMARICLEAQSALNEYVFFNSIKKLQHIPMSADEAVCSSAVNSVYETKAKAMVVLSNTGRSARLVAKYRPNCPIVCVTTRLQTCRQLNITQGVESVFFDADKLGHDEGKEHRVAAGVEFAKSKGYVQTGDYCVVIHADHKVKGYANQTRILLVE
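Kinase-Glo luminescence read after 1 h RT reaction of 0.1 nM LmPK with 0.5 mM PEP and 0.1 mM ADP. Activity scaled between uninhibited and enzyme-free controls.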
RE007 growth inh – qHTS Assay for Inhibitors of the HIV-1 protein Vpr; S. pombe RE007 Vpr strain, BacTiter-Glo ATP luminescence, 24 h; Potency, µM (series often up to 92.2 µM), inactives show at the top dose activity change, negative = less growth, actives largely listed as inhibitors; hit rate 0.21% among 360,000; AID 651644, 2012; active = well fitted falling curve with a large enough effect; inconclusive = small, poorly fitted or top-dose-only effect; inactive = no such curve, though single readings can be large or run the other way; note: % is set by controls: 0 for no effect and ±100 for the full control effect; nearly all actives have a fitted effect of over 50% in size
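Fission yeast strain RE007, carrying one chromosomally integrated HIV-1 vpr copy, was seeded at OD 0.01 in PMG+AL medium with 23 nL pinned compound. After 24 h at 30 °C and 99% humidity, viability was read by BacTiter-Glo luminescence.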
Sm TGR block – qHTS Assay for the Inhibitors of Schistosoma Mansoni Peroxiredoxins. Schistosoma mansoni thioredoxin glutathione reductase (TGR), Q962Y6. purified TGR, DTNB reduction, TNB absorbance 405 nm. Potency, µM (top dose mostly 114 µM), inactives show at the top dose activity change, negative = inhibition, usual class: inhibitors. hit rate 3% among 360,000; note: % is set by controls: 0 for no effect and ±100 for the full control effect; nearly all actives have a fitted effect of over 60% in size
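First, TGR (20 nM dispensed) and NADPH were mixed with compound. Second, a 15 min room-temperature incubation followed. Third, further NADPH and then DTNB were added to start the reaction. Finally, TNB absorbance was monitored kinetically.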
NS1 inh – qHTS Assay for Inhibitors of Influenza NS1 Protein Function | hit rate 0.4% among 270,000 | AID 2326, 2010 | Potency, µM (top dose mostly 46.1 µM), for the others: at the highest dose activity, positive = more growth; calls by dose curve; note: actives are rising curves; nearly all actives have a fitted effect of over 50% in size
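Recovery from NS1-induced slow growth read by OD600 in budding yeast switched to galactose assay medium (pH 6.0, -URA) at 1:100 dilution. Compound 23 nl per well; the matching strain lacking NS1 serves as control.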
An asterisk follows results filed as active; ? = inconclusive; / = no result shown; [ ] = another dose, or the depositor's remark. The list is not random: actives were taken first. Their share in the collection is about 3.5%. Unless noted, calls come from the whole dose curve; as a rule, active = well fitted curve in the direction sought with a large enough effect; inconclusive = small, poorly fitted or top-dose-only effect, or another doubt; inactive = no such curve, though single readings can be large; an effect the other way counts as inactive or inconclusive. Potency is the fitted concentration of half-maximal effect.

SMILES | TbPYK inhibitor | Giardia FBPA inh | LmPK inhibitor | RE007 growth inh | Sm TGR block | NS1 inh
COc1ccc2[nH]cc(CCNC(=O)c3cnn(-c4ccccc4Cl)c3C3CCN(C(=O)OC(C)(C)C)CC3)c2c1 | -3.2% | / | / | / | -18.0% | /
Cc1cccc(N2C(=O)CC(Sc3nc(C)cc(C)n3)C2=O)c1 (stereo not drawn) | -7.4% | 6.8% | -2.0% | -6.7% | 0.0% | -5.7%
CCc1ccc(-c2nc(CS(=O)CC(=O)NCCc3ccc(C)cc3)c(C)o2)cc1 (stereo not drawn) | 3.9% | / | / | / | 22.4µM* | /
O=[N+]([O-])c1cccnc1N/N=C/c1ccccc1O | -26.8% | 0.3% | 14.1µM* | -0.5% | -3.1% | /
COc1ccc(C(=O)CCS(=O)(=O)c2ccc(C)cc2)cc1 | 3.6% | 13.4% | -1.4% | -23.4% | 1µM* | -0.5%
Cc1ccc(NC(=O)CCS(=O)(=O)c2ccc3c(c2)oc(=O)n3C)c(Br)c1 | -8.5% | / | / | / | 31.6µM* | /
Cc1cc(Cl)ccc1NS(=O)(=O)c1ccc2c(c1)CC(C)N2C(=O)C1CCC1 (stereo not drawn) | 1.0% | / | / | / | 1.9% | /
COc1ccc(CNC(=O)CS(=O)Cc2nc(-c3ccc(OC)c(OC)c3)oc2C)cc1 (stereo not drawn) | -2.9% | / | -0.8% | 0.4% | 25.1µM* | 13.8%
O=C(C1=C(O)C(=O)N(CCN2CCOCC2)C1c1ccccn1)c1cccs1 (stereo not drawn) | -10.2% | ? | -5.0% | -23.9% | 20µM* | 15.6%
C=CCn1c(-c2ccccc2)n[nH]c1=S | ? | -19.4% | -13.6% | ? | -15.2% | 12.7%
CCOC(=O)/C=C/C(=O)OCC(=O)NCc1ccccc1 | -2.3% | -1.7% | -1.5% | -17.6% | 25.1µM* | -41.0%
CNC(=S)Nc1ccc([N+](=O)[O-])c(C)c1 | -11.1% | 0.3% | 3.4% | -12.4% | 39.8µM* | /
Cc1nc2sc(C(c3ccccc3)N3CC(C)OC(C)C3)c(O)n2n1 (stereo not drawn) | -12.4% | 5.6% | 0.5% | 11.2% | 4.6% | 1.5%
Cc1cc(Cl)ccc1NC(=O)C1CCN(c2nnc(-n3c(C)ccc3C)s2)CC1 | -1.8% | / | / | / | -32.3% | /
Cn1c(=O)n(Cc2ccccc2Cl)c(=O)c2c1[nH]c(=S)n2C | 7.94µM* | -27.5% | -0.7% | 5.6% | -21.1% | 4.3%
CN(C)S(=O)(=O)c1ccc(NC(=O)CN2CCCCCC2)cc1 | -1.8% | -2.6% | -6.3% | 12.5% | -0.2% | 10.8%
Cc1ccc(NC(=O)CC2OC(=O)c3ccccc32)cc1S(=O)(=O)N1CCCCCC1 (stereo not drawn) | -8.7% | / | / | 2.7% | 25.1µM* | /
COC(=O)CCCC1=CC2=C(c3ccccc3)C(=O)C(C)(OC(=O)C3CCCC3)C(=O)C2=CN1CCc1c[nH]c2ccccc12 (stereo not drawn) | -7.5% | ? | -3.6%[11.5 µM] | -11.1% | 8.91µM* | ?
CC(=O)Nc1ccc(C(=O)NCCc2ccccc2)cc1 | -4.9% | 5.4% | -1.3% | -3.9% | 5.01µM* | -1.6%
Cc1ccc(-c2cc(C(=O)NN3CCOCC3)c3cc(Br)ccc3n2)o1 | -15.1% | -19.7% | -0.2% | -7.2% | 10µM* | 2.9%
CN(C)CCNC(=O)c1ccc2nc(Cc3ccccc3)oc2c1 | 0.0% | / | / | / | -0.2% | /
CCOC(=O)c1cc2c(=O)n3cccc(C)c3nc2n(Cc2ccco2)c1=NC(=O)c1cccnc1 | -7.5% | ? | 3.7% | -5.0% | 5.62µM* | ?
Cc1ccc(CNCc2ccccc2Cl)s1 | 2.4% | / | / | / | 4.0% | /
CC1=C(c2ccc(C)cc2)S(=O)(=O)N(Cc2ccc(C(=O)Nc3ccc(F)cc3C)cc2)C1=O | 3.9% | / | / | / | -5.8% | /
